Assay [1] can be described thus: resazurin metabolic signal in HepG2 cells – cell-based, resazurin fluorescence, 24 h, PK04 Diversity Set, profiling panel (AID 1172). The following applies: HepG2 viability, higher = more signal. On the technique in general: The colour change of resazurin is a common sign of viable cells or microbes.
Assay [2] is described as follows: budding yeast growth changes without added modifier – OD600, strain BY4716, 24 h, basal condition, primary screen (AID 1173). The following applies: S. cerevisiae BY4716 growth, OD600, 24 h; higher = more signal, called active from +8 up or from −8 down.
Assay [3] is described as follows: viability profiling in MM1S myeloma cells – cell-based, resazurin fluorescence, basal, 24 h, PK04 Diversity Set, profiling panel (AID 1174).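 Note: MM1S multiple myeloma cell line.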 The note with it: higher = more signal, called active from +8 up or from −8 down.
Assay [4] addresses Dihydroorotate dehydrogenase (quinone), mitochondrial (Plasmodium falciparum (isolate 3D7)) (UniProt Q08210). In words: inhibition of P. falciparum DHODH – biochemical, C-terminal His tag, absorbance 600 nm, primary screen (AID 1175).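 Note: recombinant parasite enzyme with a five histidine tag at its C terminus.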 The note with it: PfDHODH enzyme, DCIP absorbance 600 nm; higher = more signal, called active from +8 up or from −8 down.
A short description of assay [5]: inhibition of PAO1 biofilm formation – strain PAO1, LB-PBS medium, absorbance 600 nm, primary screen (AID 1176). The note with it: P. aeruginosa PAO1 growth/biofilm, A600, 12 h; higher = more signal.
Assay [6] in a line: growth modulation of vineyard yeast isolate – strain RM11-1a, OD600, basal, 24 h, primary screen (AID 1177).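 Note: cultures grown under basal conditions with no added stressor.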 The following applies: S. cerevisiae RM11-1a growth, OD600, 24 h; higher = more signal, called active from +8 up or from −8 down.
A short description of assay [7]: growth of efflux-deficient E. coli DRC39 – strain DRC39, OD650, 24 h, E. coli filamentation inducers, primary screen (AID 1178).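 Note: growth measured as culture turbidity by optical density at 650 nm.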 The following applies: E. coli DRC39 acrAB, higher = more signal, called active from +8 up or from −8 down.
Assay [8] is described as follows: growth of efflux-deficient E. coli DRC39 – strain DRC39, OD650, 48 h, E. coli filamentation inducers, primary screen (AID 1179).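 Note: screen aims at cell division blockers that make cells filament.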 The following applies: E. coli DRC39 delta-acrAB growth, higher = more signal, called active from +8 up or from −8 down.
Assay [9] is described as follows: viability profiling in RPMI8226 myeloma cells – cell-based, resazurin fluorescence, basal, 24 h, PK04 Diversity Set, profiling panel (AID 1180).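 Note: RPMI8826 multiple myeloma cell line at 5000 cells per well.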 The note with it: higher = more signal.
Assay [10] concerns the target E3 ubiquitin-protein ligase XIAP (Homo sapiens) (UniProt P98170). Briefly: small molecules binding XIAP protein – biophysical, small-molecule microarray, fluorescence 635 nm, primary screen (AID 1181).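 Note: score merges 667 nm emission and signal to noise over triplicate slides.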 The note with it: higher = more signal.
Assay [11] concerns XIP peptide (Xip251-270) binding. In words: XIP fragment 251-270 binding compounds – biochemical, small-molecule microarray, fluorescence 635/667 nm, 0.1 µg/mL protein, primary screen (AID 1182). The following applies: fluorescent protein binding, 635 nm, higher = more signal, called active from +8 up or from −8 down.
Assay [12] has as its system XIP peptide (Xip251-270). Briefly: compounds binding XIP fragment 251-270 – biochemical, small-molecule microarray, fluorescence 635/667 nm, 0.5 µg/mL protein, primary screen (AID 1183). The following applies: fluorescence 635 nm, higher = more signal.
Assay [13] can be described thus: blood-stage malaria parasite viability loss – strain 3D7, DAPI fluorescence, 100 nL, primary screen (AID 1184).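 Note: parasites grown inside human red blood cells in medium with human serum.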 The following applies: P. falciparum 3D7 growth, 3 d, higher = more signal.
Assay [14] addresses Homeobox protein Hox-A13 (Mus musculus) (UniProt Q62424). Briefly: disruptors of Hoxa13 oligonucleotide interaction – biochemical, fluorescence polarization, labeled oligonucleotide, primary screen (AID 1185). The following applies: Hoxa13:DNA binding, 15 min, higher = more signal, called active from +8 up or from −8 down. A general note: In fluorescence polarisation assays a small probe gives low polarisation when free and higher when bound to something large.

The nature of assay [15]: blockers of DNA damage checkpoint Chk1 activation – imaging, HeLa, hydroxyurea, phospho-Chk1 antibody, percent positive cells, primary screen (AID 1186). The note with it: hydroxyurea-induced phospho-Chk1 immunofluorescence imaging, higher = more signal.
Assay [16] can be described thus: blockers of DNA damage checkpoint Chk1 activation – imaging, HeLa, hydroxyurea, phospho-Chk1 nuclear intensity, primary screen (AID 1187). The note with it: hydroxyurea-induced phospho-Chk1 immunofluorescence imaging, higher = more signal.

The source made the active and inactive calls. Unless noted, the rule behind the calls is not given here.

Sequence of Homeobox protein Hox-A13 (Mus musculus) (Q62424 whole entry, looked up): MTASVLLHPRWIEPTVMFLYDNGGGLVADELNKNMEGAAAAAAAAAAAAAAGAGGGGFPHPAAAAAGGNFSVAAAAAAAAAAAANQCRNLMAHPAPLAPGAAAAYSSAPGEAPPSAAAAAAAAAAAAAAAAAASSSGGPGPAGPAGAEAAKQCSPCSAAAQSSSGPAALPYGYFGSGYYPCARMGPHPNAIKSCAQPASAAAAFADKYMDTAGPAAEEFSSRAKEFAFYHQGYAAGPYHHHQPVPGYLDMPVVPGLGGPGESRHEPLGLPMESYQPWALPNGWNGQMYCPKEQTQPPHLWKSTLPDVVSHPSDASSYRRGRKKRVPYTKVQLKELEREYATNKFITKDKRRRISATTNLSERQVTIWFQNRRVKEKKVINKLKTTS
Sequence of E3 ubiquitin-protein ligase XIAP (Homo sapiens) (P98170 whole entry, looked up, the tested form may be a part): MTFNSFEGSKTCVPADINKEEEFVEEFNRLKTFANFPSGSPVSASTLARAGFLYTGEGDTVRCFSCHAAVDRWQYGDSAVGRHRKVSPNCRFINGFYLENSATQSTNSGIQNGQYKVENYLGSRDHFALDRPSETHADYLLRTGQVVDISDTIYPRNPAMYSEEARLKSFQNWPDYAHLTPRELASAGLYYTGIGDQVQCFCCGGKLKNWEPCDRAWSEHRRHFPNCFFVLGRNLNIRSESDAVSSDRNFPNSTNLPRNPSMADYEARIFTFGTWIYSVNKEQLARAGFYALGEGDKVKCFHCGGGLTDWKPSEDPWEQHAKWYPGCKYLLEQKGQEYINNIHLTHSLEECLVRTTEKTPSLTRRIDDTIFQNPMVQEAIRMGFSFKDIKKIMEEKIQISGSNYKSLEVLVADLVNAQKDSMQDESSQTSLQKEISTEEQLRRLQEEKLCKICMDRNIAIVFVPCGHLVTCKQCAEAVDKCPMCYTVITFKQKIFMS
Sequence of Dihydroorotate dehydrogenase (quinone), mitochondrial (Plasmodium falciparum (isolate 3D7)) (Q08210 whole entry, looked up): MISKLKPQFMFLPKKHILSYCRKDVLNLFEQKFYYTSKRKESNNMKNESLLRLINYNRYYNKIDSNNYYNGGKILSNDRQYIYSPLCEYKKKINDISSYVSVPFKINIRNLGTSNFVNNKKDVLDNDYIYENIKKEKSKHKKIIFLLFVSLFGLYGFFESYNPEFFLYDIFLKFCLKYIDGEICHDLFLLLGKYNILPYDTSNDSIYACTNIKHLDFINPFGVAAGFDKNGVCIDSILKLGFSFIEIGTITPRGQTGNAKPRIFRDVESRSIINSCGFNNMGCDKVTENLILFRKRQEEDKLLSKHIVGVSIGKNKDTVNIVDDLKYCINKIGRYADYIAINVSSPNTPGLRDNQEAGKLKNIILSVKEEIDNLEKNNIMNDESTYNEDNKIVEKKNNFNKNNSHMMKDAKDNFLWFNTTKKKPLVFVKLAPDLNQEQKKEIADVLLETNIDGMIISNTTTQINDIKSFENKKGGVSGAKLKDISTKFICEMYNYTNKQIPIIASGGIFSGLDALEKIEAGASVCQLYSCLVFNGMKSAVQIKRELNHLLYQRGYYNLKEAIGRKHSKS

`C=C[C@@H](CO)N(Cc1ccc(OC)cc1)S(=O)(=O)c1ccc(Br)cc1`: the z-score is 1.04 in [1]; -5.71 (inactive) in assay [2]; -0.495 (inactive) in [3]; -0.152 (inactive) in assay [5]; -1.99 (inactive) in assay [6]; 1.66 (inactive) in assay [7]. Also, the z-score is 1.88 (inactive) in assay [8]; -0.455 in [9]; -0.0153 in [13]; -3.98 (inactive) in assay [14]; -0.289 (inactive) in [15]; -0.157 (inactive) in assay [16]. In addition, the composite z-score in assay [4] is -2.32 (inactive); in [10] it was -0.434; in [11], -0.798 (inactive); in assay [12], -0.315.
Regarding `COc1ccc([Si](C)(C)[C@H]2[C@H](CC(=O)N3CCC[C@H]3CO)O[C@@]3(C(=O)N(Cc4ccc(N5CCOC5=O)cc4)c4ccccc43)[C@@H]2C)cc1`, the z-score in assay [1] was -0.0717; in assay [2], 0.686 (inactive); in assay [3], -0.255 (inactive); in assay [5], 0.189 (inactive); in [6] it was 1.35 (inactive); in assay [7] it was 0.0286 (inactive). In addition, the z-score in assay [8] was -0.16 (inactive); in assay [9], -0.404; in [13], -0.738; in assay [14], -3.99 (inactive); in assay [15] it was 0.222 (inactive); in assay [16] it was 0.0857 (inactive). Moreover, the composite z-score was -2.97 (inactive) in assay [4], -0.0356 in assay [10], 0.214 (inactive) in [11] and 0.719 in [12].
Regarding `CCCC#C[Si](O[C@H](CC)c1cn([C@H](C)c2ccccc2)nn1)(C(C)C)C(C)C`, the z-score in [1] was 0.186; in [2] it was -12.9 (active); in assay [3] it was -0.098 (inactive); in assay [5] it was -0.677 (inactive); in assay [6], 0.75 (inactive); in [7], 1.4 (inactive). Further, the z-score in assay [8] is 1.06 (inactive); in [9], 1.29; in [13] it was -0.285; in assay [14], -0.652 (inactive); in [15], -0.673 (inactive); in assay [16] it was -0.399 (inactive). The composite z-score was 0.738 (inactive) in [4], 0.274 in [10], 0.062 (inactive) in assay [11] and 0.78 in assay [12].
As for `COc1ccc(CCNC(=O)[C@@]2(Cc3ccccc3I)c3ccccc3C(=O)N(C3CCCCC3)[C@H]2c2ccc(CO)cc2)cc1`, the z-score in assay [1] is -0.0428; in assay [2] it was -0.447 (inactive); in assay [3], -0.0298 (inactive); in assay [5], 0.462 (inactive); in [6], -2.65 (inactive); in assay [7] it was 0.314 (inactive). Further, the z-score in [8] was 0.197 (inactive); in [9] it was -0.0337; in assay [13], -2.22; in [14] it was -2.56 (inactive); in assay [15], -0.312 (inactive); in assay [16] it was -0.543 (inactive). In addition, the composite z-score in assay [4] was -0.145 (inactive); in [10], 0.144; in assay [11], 0.898 (inactive); in [12] it was 0.372.
`CC(C)(C)OC(=O)COc1cccc(C(=O)CCN2CCOCC2)c1`: the z-score was 0.454 in assay [1]; -10.3 (active) in assay [2]; -0.971 (inactive) in assay [3]; -1.03 (inactive) in assay [5]; -0.616 (inactive) in assay [6]; 0.215 (inactive) in assay [7]. The z-score in [8] is 0.0359 (inactive); in [9], -3.51; in [13], -0.367; in assay [14], -1.11 (inactive); in assay [15], -0.118 (inactive); in assay [16] it was 0.0155 (inactive). For the same molecule, the composite z-score in assay [4] is -3.31 (inactive); in assay [10], -0.203; in [11] it was 0.123 (inactive); in assay [12], 0.248.
For the molecule `COC(=O)[C@@]1(Cc2ccccc2)[C@H]2c3cc(C(=O)N4CCCC4)n(CCc4ccccn4)c3C[C@H]2CN1C(=O)c1ccccc1`, the z-score in [1] is 0.281; in [2], 1.3 (inactive); in [3] it was -0.454 (inactive); in assay [5] it was -0.126 (inactive); in assay [6], 0.23 (inactive); in [7], -0.413 (inactive). For the same molecule, the z-score in assay [8] was -0.906 (inactive); in assay [9], 0.157; in assay [13], -1.25; in assay [14], -5.78 (inactive); in assay [15], 0.249 (inactive); in [16], 0.491 (inactive). The composite z-score in assay [4] is -0.105 (inactive); in [10], 0.293; in assay [11] it was 1.44 (inactive); in assay [12], 0.663.
Consider `CCCN1C(=O)[C@]2(Cc3ccccc31)N=C(c1ccc(OCCCO)cc1)O[C@@H]2c1ccccc1`, for which the z-score in assay [1] is -0.222; in [2] it was -1.72 (inactive); in assay [3] it was -1.31 (inactive); in [5], 0.0279 (inactive); in assay [6], 1.4 (inactive); in [7] it was 1.15 (inactive). For the same molecule, the z-score in assay [8] is -0.413 (inactive); in [9] it was -0.804; in [13], -2.32; in assay [14], -6.66 (inactive); in assay [15] it was 0.0183 (inactive); in assay [16], 0.825 (inactive). Moreover, the composite z-score in assay [4] is 1.16 (inactive); in assay [10] it was 0.0605; in assay [11] it was -0.0074 (inactive); in assay [12], 0.763.
For `[N-]=[N+]=NCc1ccccc1C[C@@]1(C(N)=O)N=C(c2ccc(OCCCO)cc2)O[C@@H]1c1ccccc1`, the z-score is 0.0565 in assay [1]; -0.165 (inactive) in assay [2]; -1.22 (inactive) in assay [3]; 0.563 (inactive) in [5]; 0.115 (inactive) in assay [6]; 0.0937 (inactive) in assay [7]. Moreover, the z-score in assay [8] was -1.12 (inactive); in assay [9], -1.37; in [13] it was -1.83; in assay [14], -5.03 (inactive); in [15], 0.107 (inactive); in [16], 0.221 (inactive). The composite z-score in assay [4] is -0.239 (inactive); in assay [10] it was -0.11; in assay [11], 0.755 (inactive); in assay [12] it was 0.237.
With `Cn1cccc1C(O)C1C=CC2C(=O)N(c3ccccc3)C(=O)C2N1Nc1ccccc1` (stereo not given), the z-score is -0.194 in assay [1]; 0.917 (inactive) in [2]; -0.251 (inactive) in assay [3]; 0.571 (inactive) in [5]; -0.529 (inactive) in assay [6]; 0.312 (inactive) in assay [7]. In addition, the z-score in assay [8] was 0.881 (inactive); in assay [9] it was 0.0611; in assay [13], -0.255; in assay [14], -4.04 (inactive); in [15], 0.121 (inactive); in assay [16], -0.436 (inactive). In addition, the composite z-score in assay [4] was 0.0729 (inactive); in assay [10], -0.0773; in assay [11], 0.622 (inactive); in assay [12], 0.801.
With `CCOC(=O)C[C@H]1[C@H](OC(=O)Cc2ccc3c(c2)OCO3)[C@@H](NC(=O)C2CCCCC2)c2cc(OCCCO)ccc2N1C(=O)c1ccccc1`, the z-score is -0.215 in assay [1]; 0.149 (inactive) in assay [2]; 0.327 (inactive) in assay [3]; 0.407 (inactive) in assay [5]; 0.0834 (inactive) in assay [6]; 1.39 (inactive) in assay [7]. The z-score in assay [8] was 1.37 (inactive); in assay [9] it was 0.3; in [13] it was -0.201; in assay [14], -3.57 (inactive); in [15], -0.296 (inactive); in assay [16] it was -0.176 (inactive). The composite z-score is 0.108 (inactive) in [4], -0.173 in assay [10], -0.137 (inactive) in assay [11] and 0.514 in assay [12].

(Values after PubChem BioAssay.)
